Assay outcomes (PubChem)
BioA inh = inhibitors of Mycobacterium tuberculosis BioA enzyme | purified M. tuberculosis BioA enzyme, plate reader | 360,000 compounds, 0.096% hits | inhibition, % at 9.99 µM | AID 602481; in the data active = inhibition above about 40%; inconclusive = no clear call, values can overlap the other calls
FadD28 FP inh = M. tuberculosis FadD28 bisubstrate binding inhibition. FadD28 bisubstrate probe binding, fluorescence polarization. inhibition, % at 12.5 µM. 360,000 compounds, 0.22% hits. AID 588549; in the data active = inhibition above about 8.5%, passing the limit was not always enough; inconclusive = no clear call, values can overlap the other calls
TcdB GH inh = inhibitors of Clostridioides difficile toxin B glycohydrolase. P18177. TcdB glycohydrolase enzymatic assay, plate reader. inhibition, % at 9.99 µM. 350,000 compounds, 0.24% hits. AID 652162; in the data active = inhibition above about 10%
Target sequence (P18177 whole entry, looked up): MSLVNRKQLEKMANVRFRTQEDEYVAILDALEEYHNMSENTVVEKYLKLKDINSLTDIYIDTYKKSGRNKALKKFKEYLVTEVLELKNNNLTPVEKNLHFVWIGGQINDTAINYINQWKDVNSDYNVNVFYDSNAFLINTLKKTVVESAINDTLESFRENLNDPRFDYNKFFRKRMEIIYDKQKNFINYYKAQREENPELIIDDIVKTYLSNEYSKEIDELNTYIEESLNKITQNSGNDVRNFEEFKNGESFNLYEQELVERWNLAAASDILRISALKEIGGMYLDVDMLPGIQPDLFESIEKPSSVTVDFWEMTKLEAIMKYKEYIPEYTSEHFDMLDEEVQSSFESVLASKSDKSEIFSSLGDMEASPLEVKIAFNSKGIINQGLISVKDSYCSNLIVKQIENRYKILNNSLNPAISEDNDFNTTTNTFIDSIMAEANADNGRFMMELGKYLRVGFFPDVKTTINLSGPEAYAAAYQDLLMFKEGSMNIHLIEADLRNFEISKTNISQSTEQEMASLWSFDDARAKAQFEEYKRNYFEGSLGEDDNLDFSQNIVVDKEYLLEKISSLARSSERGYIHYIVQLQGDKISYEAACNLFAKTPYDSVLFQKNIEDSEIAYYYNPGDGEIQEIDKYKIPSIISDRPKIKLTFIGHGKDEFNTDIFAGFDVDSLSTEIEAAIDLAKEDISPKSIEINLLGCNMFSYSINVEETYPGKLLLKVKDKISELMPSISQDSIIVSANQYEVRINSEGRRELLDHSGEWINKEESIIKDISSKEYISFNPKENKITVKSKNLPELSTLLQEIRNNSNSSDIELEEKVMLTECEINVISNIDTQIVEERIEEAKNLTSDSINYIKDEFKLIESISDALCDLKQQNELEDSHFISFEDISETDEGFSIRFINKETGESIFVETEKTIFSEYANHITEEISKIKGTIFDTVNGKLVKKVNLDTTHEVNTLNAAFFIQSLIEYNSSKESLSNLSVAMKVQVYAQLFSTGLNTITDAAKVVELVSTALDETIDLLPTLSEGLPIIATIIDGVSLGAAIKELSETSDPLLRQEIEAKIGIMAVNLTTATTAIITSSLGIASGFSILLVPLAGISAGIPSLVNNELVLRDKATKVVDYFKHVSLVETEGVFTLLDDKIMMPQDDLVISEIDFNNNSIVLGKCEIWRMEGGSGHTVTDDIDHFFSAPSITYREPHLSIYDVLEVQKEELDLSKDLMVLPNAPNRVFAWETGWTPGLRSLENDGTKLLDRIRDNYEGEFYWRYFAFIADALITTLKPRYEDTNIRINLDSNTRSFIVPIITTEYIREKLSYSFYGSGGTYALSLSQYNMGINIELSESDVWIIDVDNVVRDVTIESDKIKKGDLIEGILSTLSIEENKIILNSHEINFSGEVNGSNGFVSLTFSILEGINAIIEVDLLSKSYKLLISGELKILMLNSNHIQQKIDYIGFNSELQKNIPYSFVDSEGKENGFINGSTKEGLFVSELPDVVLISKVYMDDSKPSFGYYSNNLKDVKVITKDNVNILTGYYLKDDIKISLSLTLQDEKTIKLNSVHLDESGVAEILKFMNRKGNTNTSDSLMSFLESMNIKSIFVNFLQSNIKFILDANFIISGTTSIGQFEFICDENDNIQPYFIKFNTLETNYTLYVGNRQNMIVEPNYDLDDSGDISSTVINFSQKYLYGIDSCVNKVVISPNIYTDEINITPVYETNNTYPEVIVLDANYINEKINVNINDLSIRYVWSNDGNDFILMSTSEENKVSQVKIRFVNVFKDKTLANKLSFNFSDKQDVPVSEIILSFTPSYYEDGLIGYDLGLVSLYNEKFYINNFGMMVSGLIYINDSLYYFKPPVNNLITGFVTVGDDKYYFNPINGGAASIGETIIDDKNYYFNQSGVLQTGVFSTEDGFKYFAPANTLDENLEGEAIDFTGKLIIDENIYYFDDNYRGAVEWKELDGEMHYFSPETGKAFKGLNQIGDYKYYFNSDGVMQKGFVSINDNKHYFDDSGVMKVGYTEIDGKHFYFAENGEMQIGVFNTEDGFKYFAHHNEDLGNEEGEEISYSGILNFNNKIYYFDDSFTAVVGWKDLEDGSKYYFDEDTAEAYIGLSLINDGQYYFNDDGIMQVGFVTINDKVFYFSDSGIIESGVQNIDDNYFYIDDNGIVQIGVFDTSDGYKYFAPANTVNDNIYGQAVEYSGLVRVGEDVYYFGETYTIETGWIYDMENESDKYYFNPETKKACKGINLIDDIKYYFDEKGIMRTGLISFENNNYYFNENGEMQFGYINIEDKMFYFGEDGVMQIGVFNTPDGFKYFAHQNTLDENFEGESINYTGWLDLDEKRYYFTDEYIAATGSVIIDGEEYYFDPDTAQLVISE
PrP UTR inh = inhibition of PrP 5' UTR reporter expression; cell-based PrP 5' UTR mRNA reporter, plate reader; inhibition, % (test concentration not listed); 340,000 compounds, 0.35% hits; AID 488862; in the data active = inhibition above about 52%
Mtb hypoxia inh = inhibitors of hypoxia-regulated fluorescent reporter in Mycobacterium tuberculosis. fluorescence inhibition, % (test concentration not listed). 300,000 compounds, 0.1% hits. M. tuberculosis hypoxia-regulated fluorescent reporter, fluorescence; in the data active = fluorescence inhibition mostly above about 23%, no sharp cut-off; inactive = mostly below about 17%
PriA SSB inh = inhibitors of Klebsiella pneumoniae PriA binding to SSB C-terminal tail. inhibition, % at 33 µM. AlphaScreen SSBct-PriA binding, biotinylated peptide. 430,000 compounds, 0.6% hits. AID 1272365; in the data active = inhibition mostly above about 37%, no sharp cut-off; inactive = mostly below about 20%
PrP 5UTR single = prion 5' UTR mRNA inhibition, cherry-pick retest | AID 504592 | 1,100 compounds, 48% hits | cell-based prion protein 5' UTR reporter, plate reader | shares compounds with PrP UTR inh | inhibition, % at 2.5 µM; in the data active = inhibition above about 54%; inconclusive = no clear call, values can overlap the other calls
Hits are given with their value; . = inactive; ? = inconclusive; / = no result shown; ! = a repeat was not active. Hits are enriched below; roughly 1% of the tested compounds scored in any of these assays.

SMILES | BioA inh | FadD28 FP inh | TcdB GH inh | PrP UTR inh | Mtb hypoxia inh | PriA SSB inh | PrP 5UTR single
CCc1ccc(C(=O)Nc2nc3ccccc3[nH]2)cc1 | . | . | . | 62.7 | / | . | ?
Cc1nc2[nH]c(=S)[nH]c(=O)c2nc1C | . | . | . | . | . | . | /
O=C(C[C@H]1CC[C@H]2NC[C@@H](O)COC[C@@H]2O1)NCCc1ccccc1 | . | / | . | / | / | / | /
CC(=O)Nc1ccc(CN2CCCC(CCC(=O)NCc3ccccc3F)C2)cc1 (stereo unspecified) | . | . | . | 80.4 | . | . | .
Cc1ccc(C(=O)Nc2ccc3c(c2)OCCO3)c(C)c1 | . | . | . | 70.8 | . | . | ?
CC(C)OC(=O)c1cc(C(=O)c2cc(Br)ccc2O)coc1=N | . | . | . | 63.0 | . | . | .
CC(=O)C[C@H](O)CC(=O)[C@@H]1OC(=O)CCCCCc2ccccc21 | . | . | . | 90 | . | . | .
Fc1ccc(-c2nnc3sc(-c4ccccn4)nn23)cc1 | / | / | / | / | / | . | /
CCC(Sc1nncn1C)C(=O)Nc1ccccc1OC (stereo unspecified) | / | . | / | . | . | . | /
COc1cc(S(=O)(=O)N2CCCCCC2)ccc1Cl | . | . | / | . | / | . | /
COCCn1c(C)cc(C2=NNC(=Nc3ccccc3F)SC2)c1C | . | . | / | 67 | . | . | ?
CCOC(=O)Cn1cnc2c(nnn2-c2cccc(Cl)c2)c1=O | . | . | . | . | . | . | /
CCN1CCN(Cc2ccc(NC(=O)c3cc(NC(=O)c4ccno4)cc(OC)c3)cc2C(F)(F)F)CC1 | . | . | . | . | / | . | /
COc1ccc(C(=O)NN(C)c2nc(-c3ccccc3)nnc2C(F)(F)F)cc1 | . | . | / | . | / | . | /
CN(C)c1ccc(NC(=S)c2ccccn2)cc1 | . | . | . | 82.6 | . | . | 80.1
O=C(NCCN1C(=O)S/C(=C/c2cccnc2)C1=O)c1ccc(S(=O)(=O)N2CCCC2)cc1 | / | . | . | 85.2 | / | . | .
COCCN=C1NN=C(c2cc(C)n(CC3CCCO3)c2C)CS1 (stereo unspecified) | / | . | . | . | . | . | /
COC(=O)Cc1ccc(NC(=O)c2ccc(C(C)(C)C)cc2)cc1 | . | . | / | 78.9 | . | . | 64.9
COc1ccc2c3c([nH]c2c1)[C@@H](CO)N(S(C)(=O)=O)CC31CCN(CC2CCCC2)CC1 | / | / | . | / | / | / | /
CCOc1ccc(NC(=O)CN(C)C(=O)C2CCCC2)cc1OCC | / | . | . | 83 | . | . | .
O=C(c1ccccc1)N1CCN(C(=O)c2ccc3c(c2)OCCO3)CC1 | / | . | . | 78 | . | . | .
CN(C)CCCNC(=O)C[C@H]1CC[C@@H]2[C@H](COc3ccc(NC(=O)c4ccc5c(c4)OCO5)cc3C(=O)N2C)O1 | . | / | . | / | / | / | /
Cc1ccc(NC(=O)Cn2nc(-c3ccccc3)c3sc(N4CCCC4)nc3c2=O)cc1Cl | / | / | / | / | / | . | /
Cc1ccc(S(=O)(=O)N2C[C@H]3[C@@H](c4ccccc42)[C@H](CO)N3Cc2cccnc2)cc1 | . | / | / | / | / | / | /
COCCN=c1scc(-c2cc(OC)c(OC)c(OC)c2)n1/N=C/c1c(C)[nH]c2ccccc12 | . | . | . | . | / | / | /
SMILES | BioA inh | FadD28 FP inh | TcdB GH inh | PrP UTR inh | Mtb hypoxia inh | PriA SSB inh | PrP 5UTR single
CCCCn1c(N)c(-c2nc3ccccc3s2)c2c([N+](=O)[O-])nn(C)c(=O)c21 | . | . | / | . | . | . | /
CCOc1ccc(OCc2cccc(C(=O)N3CCOCC3)c2)cc1 | . | . | / | 61 | . | . | 70
Cc1ccc(Cc2nnc(NC(=O)c3ccc(S(=O)(=O)N(C)C4CC4)cc3)o2)cc1C | / | / | / | / | / | . | /
COc1ccc(CN=C(Nc2ccccc2)SC2CC(=O)NC2=O)cc1 (stereo unspecified) | / | . | . | . | . | . | /
C[C@H]1CCC/C=C/[C@@H]2C[C@H](O)C[C@H]2[C@H](O)[C@H](S(=O)c2ccc(O)cc2)CC(=O)O1 (stereo partly specified) | / | . | . | 86.0 | / | . | 69.3
O=C(Nc1nc2ccccc2[nH]1)c1ccccc1F | . | . | / | 84.6 | . | . | 85.0
O=c1c2ccccc2c2ccccc2c(=O)n1-n1cnnc1 | / | / | / | / | / | . | /
O=C(CCc1ccccc1)Nc1ccccc1[N+](=O)[O-] | / | . | / | . | . | . | /
COc1ccc(C(C)=O)cc1CSc1nc2cc(Cl)ccc2o1 | . | . | / | 57 | / | . | .
COc1ccc2nc(NCCNC(=S)NCCCN3CCOCC3)c(C#N)cc2c1 | / | . | . | 78 | . | . | ?
COc1ccccc1[C@H]1C(c2cccc(Cl)c2)=NN(c2ccccc2)[C@@H]1CO | . | . | / | 71.6 | . | . | .
CN(C)CCCNC(=O)c1ccc(Oc2ccccc2)cc1 | / | . | . | 88 | . | . | .
C=CCN=C1NN=C(c2ccc3c(c2)OCCO3)CS1 | . | . | . | 59 | . | . | 79
O=C(NCc1nc(-c2ccccc2)cs1)c1ccccc1 | . | . | . | . | . | . | /
COc1ccc(C(CNC(=O)c2cccn2C)N2CCOCC2)cc1 (stereo unspecified) | . | / | . | . | . | . | /
CO[C@H]1CN(C)C(=O)c2cc(NC(=O)Nc3ccc(Cl)c(Cl)c3)ccc2OC[C@H](C)NC[C@@H]1C | . | / | / | / | / | / | /
COc1ccc(C(C)=O)cc1COC(=O)[C@H](Cc1ccccc1)NC(=O)c1ccco1 | . | . | . | . | . | . | /
N[C@@H](Cc1ccccc1)C(=O)N1C[C@H]2C[C@@H](C1)c1cccc(=O)n1C2 | . | . | . | 67.1 | / | / | .
COC(=O)C1CCCCN1C(=O)CCc1nnc(CCc2c[nH]c3ccccc23)o1 (stereo unspecified) | / | . | . | . | . | . | /
CN(Cc1ccccc1)C1CCCN(C(=O)COc2ccccc2Cl)C1 (stereo unspecified) | . | / | . | . | . | . | /
O=C(Nc1ccc(S(=O)(=O)Nc2ncccn2)cc1)C1CC(=O)N(c2ccccc2)C1 (stereo unspecified) | . | . | . | . | . | . | /
CCOc1ccc(-c2nc(C#N)c(N3CCCC3)o2)cc1 | / | / | / | / | / | . | /
CCCN(CCC)C(=O)c1ccc2c(=O)n(Cc3ccco3)c(=S)[nH]c2c1 | / | . | . | 83 | . | . | .
COc1cc(C(=O)N2CCN(c3ccccc3)CC2)c2ccccc2n1 | . | . | . | 74.5 | . | . | 87.9
Cc1ccc(-n2nnc(-c3nccs3)n2)cc1 | . | . | . | 77 | . | . | 62
FC(F)Oc1ccc(C=Nc2c(-c3ccc(OC(F)F)cc3)nc3n2CCS3)cc1 | / | / | / | / | / | . | /
COC(=O)c1cn(NC(=O)c2ccccc2[N+](=O)[O-])c(=O)c2ccccc12 | . | . | . | 56 | . | . | .
CC(=O)OC1CC2(O)C3CCC4CC(O)CCC4(C)C3CCC2(C)C1C1=CC(=O)OC1 (stereo unspecified) | / | . | . | 86.2 | / | . | 80.4
